Values joined by “and” are separate entries in the source; they are usually repeats but may differ in a detail not shown here. Identical values can stand only once. About 11,000 (3.1%) of roughly 360,000 compounds were called active. The full list was thinned out, with actives kept by preference. A number with no mark means an inactive call. Cut-off read from the data, not from the text of the source: active = activity change below about -30%; inactive = the rest.
biological target: D(1A) dopamine receptor (Homo sapiens) (UniProt P21728); assay: Antagonist of Human D 1 Dopamine Receptor: qHTS; settings: HEK293 TREx D1 cells, calcium flux, dopamine EC80; at 10 µM; active compounds read low
Sequence (P21728 whole entry, looked up): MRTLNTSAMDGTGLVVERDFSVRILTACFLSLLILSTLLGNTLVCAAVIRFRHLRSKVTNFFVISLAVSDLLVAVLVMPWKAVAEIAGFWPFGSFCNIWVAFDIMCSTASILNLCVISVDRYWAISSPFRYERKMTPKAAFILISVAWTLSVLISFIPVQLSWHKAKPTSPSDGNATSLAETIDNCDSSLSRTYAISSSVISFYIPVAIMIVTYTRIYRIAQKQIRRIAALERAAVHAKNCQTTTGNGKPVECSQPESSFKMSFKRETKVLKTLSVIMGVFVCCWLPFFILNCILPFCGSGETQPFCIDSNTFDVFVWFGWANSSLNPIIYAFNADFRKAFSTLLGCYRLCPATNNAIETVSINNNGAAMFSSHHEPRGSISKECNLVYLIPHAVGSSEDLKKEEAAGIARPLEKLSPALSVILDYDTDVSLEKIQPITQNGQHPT
Summary of the method: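 Using tetracycline-induced force-coupled D1 Hek293 cells and a calcium dye, signals were followed for 180 s after compound, then for 180 s after EC80 dopamine, to detect inhibitors.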
% is set by controls: 0 for no effect and ±100 for the full control effect.

Structure (SMILES)	activity change, negative = inhibition
O=C(CCN1C(=O)[C@H]2CC=CC[C@H]2C1=O)NCc1nc(-c2ccccc2)no1	-34.2% (active)
Cn1c(C(=O)N2CCC(C(=O)N3CCN(c4ccccc4)CC3)CC2)cc2sccc21	-14.6%
CCOC(=O)C1=C(CN2CCc3ccccc32)NC(=O)NC1c1ccc(Cl)cc1 (stereo unspecified)	19.3%
COc1ccc(OCC(=O)Nc2nnc(-c3ccco3)s2)cc1	-88.7% (active)
O=[N+]([O-])c1cc(S(=O)(=O)CCCN2CCOCC2)ccc1F	-12.6%
CCN(CC)S(=O)(=O)c1ccc(N2CCCC2)c(NS(=O)(=O)c2cccs2)c1	-40.2% (active)
CCN(CC)S(=O)(=O)c1ccc(NC(=O)c2cnc(C)cn2)cc1	5.26%
O=C(Nc1ccc2c(c1)OCCO2)C1CCCC1	-32.7% (active)
COc1ccc(C)cc1NC(=O)CCc1c(C)nn(-c2ccc(N3CCOCC3)nn2)c1C	-25.9%
O=C(CSc1ncc(CO)n1Cc1ccc(F)cc1)NCc1ccco1	-2.59%
O=S(=O)(NC1CC1)c1ccc2c3c(cccc13)CC2	-23.6%
COc1ccc(S(=O)(=O)n2nc(C)c(S(=O)(=O)N3CCCCCC3)c2C)cc1	5.83%
O=C(NCC1CCCO1)c1ccc(S(=O)(=O)Nc2ccc(F)cc2)cc1 (stereo unspecified)	-8.93%
Cc1ccc2c(=O)c(C(=O)c3cccc(Cl)c3)cn(CC(=O)NCc3ccccc3)c2n1	-33.4% (active)
CC1=C(c2ccc(C)cc2)S(=O)(=O)NC1=NCCCN1CCN(c2cc(C)ccc2C)CC1	10.4%
CCOC(=O)c1c(C)[nH]c(C2=NNC(=NC(C)COC)SC2)c1C (stereo unspecified)	-30% (active)
CCOc1ccc(C(=O)/C=C/c2cn(CC(O)CN3CCCCCC3)c3ccccc23)cc1 (stereo unspecified)	-35% (active)
COc1ccc2[nH]c3c(c2c1)CCN(C(=O)CCC1CCCC1)C3c1ccc(F)cc1 (stereo unspecified)	-3.48%
CC(=O)N1CCCc2cc(S(=O)(=O)N3CCC(C(=O)NCc4ccc(C)cc4)CC3)ccc21	12.1%
COc1ccccc1CCNC(=O)c1cccn1-c1nnc(N2CCCCC2)s1	13.6%
COc1ccc(N2CCN(S(=O)(=O)CCNC(=O)C(c3ccccc3)c3ccccc3)CC2)cc1	-1.95%
O=S(=O)(Nc1cc(S(=O)(=O)N2CCOCC2)ccc1N1CCCC1)c1cccs1	-6.97%
CCOc1ccc(N2CC(C)Cn3c2nc2c3c(=O)n(Cc3c(F)cccc3Cl)c(=O)n2C)cc1 (stereo unspecified)	-2.48%

Structure (SMILES)	activity change, negative = inhibition
CCn1c(=O)c(=O)n(CC)c2cc(N3CCCCC3)c(NC(=O)c3cccc(F)c3)cc21	4.44%
Cc1ccc(CN(C(=O)COc2ccc(Cl)cc2C)C2CCS(=O)(=O)C2)o1 (stereo unspecified)	-2.94%
COc1ccc(Cn2c(=O)c3oc4ccccc4c3n(CC(=O)Nc3ccc(F)cc3F)c2=O)cc1	-7.86%
Cc1ccccc1NC(=O)Cc1nc(COC(=O)c2ccc(C(F)(F)F)cc2)cs1	-34.6% (active)
COc1ccccc1NC(=O)/C=C/C(N)=O	19.1%
Cc1ccc(Cl)cc1NC(=O)NC1COc2ccccc2C1 (stereo unspecified)	-23%
O=C(NCc1nnc(C(=O)Nc2ccc(C(F)(F)F)cc2Cl)o1)c1ccccc1	-10%
Cc1c(CNC2CCCCC2)c(C(=O)O)c(C)n1Cc1cccc(Cl)c1	-7.13%
COc1ccc(S(=O)(=O)N2CCCC2)c(C)c1C	-24.6%
Cc1ccc2c(=O)c(C(=O)c3ccc(F)cc3)cn(CC(=O)NC3CCCCC3)c2n1	-3.19%
CC1CCC(NC(=O)CNC(=O)c2ccc3ccccc3c2)CC1 (stereo unspecified)	-16.3%
O=C(CCc1nc(CN2CCN(S(=O)(=O)c3ccc(Br)cc3)CC2)no1)N1CCCCC1	-0.355%
CCN1CCN(Cc2c(O)ccc3c(=O)c(-c4ccc(OC)c(OC)c4)c(C(F)(F)F)oc23)CC1	10.8%
Cc1cc(Cl)ccc1OCCCC(=O)Nc1cccc(-n2cnnn2)c1	-32.2% (active)
COCCCNCCOCCOc1ccc(Cl)cc1Br	-34.7% (active)
Cc1cc2c(s1)c1cnn(Cc3c(F)cccc3Cl)c(=O)c1n2C	15.1%
CC1Cc2ccccc2N1C(=O)CSc1nnc(C2CC2)n1C (stereo unspecified)	-45.3% (active)
CCc1ccccc1NC(=O)c1cnn(-c2ccc(F)cc2)c1C1CCNCC1	-15.1%
Cc1oc2ncnc(N3CCCCC3)c2c1C(=O)N1CCN(c2cccc(Cl)c2)CC1	-0.886%
Cc1nc2ccc(S(=O)(=O)NC(C(=O)NCc3ccccc3Cl)C(C)C)cc2s1 (stereo unspecified)	18.5%
CC(=O)Nc1ccc(NC(=O)CSc2nnc3c4cc(Br)ccc4n(C)c3n2)cc1	-2.66%
Cc1cccc2c(=O)cc(CSc3ccccc3NC(=O)C(C)C)[nH]c12	-2.11%
Cc1oc(-c2ccccc2F)nc1CN1CCC(C(=O)NCCc2ccc(Cl)cc2)CC1	-10.2%

Structure (SMILES)	activity change, negative = inhibition
CCn1c(=O)cc(OCC(=O)Nc2cc(Cl)c(OC)cc2OC)c2ccccc21	1.43%
N#Cc1nc(Nc2cc(F)cc(Cl)c2)nc(NC2CCCC2)n1	-27%
CCC(=O)N1CCc2cc(Br)cc(S(=O)(=O)CCC(=O)N3CCN(c4ccc(F)cc4)CC3)c21	-13.8%
Cc1c(C(=O)NCc2ccccc2Br)oc2ccc3c(c12)C(=O)CC(C)(C)O3	-29.9%
Cc1cccc(Cn2c(=O)n(CCC(=O)NCCc3ccc(Cl)cc3)c(=O)c3sccc32)c1	-1.13%
CCOC(=O)c1ccc(NC(=O)Cn2cc(S(=O)(=O)Cc3ccccc3F)c3ccccc32)cc1	16.6%
Cn1nnnc1SCCCNCc1ccc(Cl)cc1	-11.8%
COC(=O)c1ccc(NC(=O)c2cnn(-c3ccc(Cl)cc3)c2C2CCN(C(=O)OC(C)(C)C)CC2)cc1	8.43%
CCOc1ccc(NC(=O)c2cc(S(=O)(=O)N3CCCC3)c[nH]2)cc1	-12.2%
CCc1cccc(NC(=O)c2cc(-c3ccccc3)n[nH]2)c1	-7.87%
Cc1cc2c(cc3c(SCc4cccc(Cl)c4)nnc(C)n32)o1	-2.95%
Cc1ccc(CCNC(=O)c2ccc3c(c2)N(Cc2cc(C)ccc2C)C(=O)c2ccccc2S3=O)cc1 (stereo unspecified)	-1.98%
CCOc1ccc(CCNC(=O)CN(c2ccc(C)cc2)S(=O)(=O)N(C)C)cc1OCC	6.83%
COc1ccccc1CNS(=O)(=O)c1cc(Br)cc2c1N(C(C)=O)C(C)C2 (stereo unspecified)	7.16%
COc1cccc(N2CCN(C(=O)CCCCCn3c(=O)[nH]c4ccccc4c3=O)CC2)c1	-11.8%
COc1cccc(N2CCN(S(=O)(=O)c3ccc4c(c3)CCCN4C(C)=O)CC2)c1	-35.4% (active)
O=C(NC1CCN(Cc2ccccc2)CC1)c1cc(Br)c(Br)[nH]1	-71.3% (active)
Cc1nc(C)c(-c2csc(NCCc3ccccc3)n2)s1	-71% (active)
COc1ccc2oc(=O)c(-c3cn4c(n3)sc3cc(OC)ccc34)cc2c1	2.94%
Cc1cc(C)c(NC(=O)CCc2c(C)nc3c(c(C)nn3C(C)(C)C)c2C)c(C)c1	1.02%
c1ccc2cc(OCCN3CCCC3)ccc2c1	12.7%
CCCN1CCc2nc(N3CCN(C)CC3)ncc2C1	-15.6%
COc1ccccc1CNS(=O)(=O)c1ccc2c(c1)NC(=O)CS2	7.86%

Structure (SMILES)	activity change, negative = inhibition
CC(NC(=S)Nc1ccccc1)C1COc2ccccc2O1 (stereo unspecified)	-14.2%
CCOc1cc(C(=S)N2CCOCC2)ccc1OS(=O)(=O)c1ccc(Br)cc1	-30.6% (active)
CCc1nn(CC(=O)NCC(C)c2ccccc2)c(=O)c2cc3occc3n12 (stereo unspecified)	-32.7% (active)
COc1ccc(-c2c(C)c3ccc(O)c(CN4CCCC4)c3oc2=O)cc1OC	3.24%
COc1cccc(NC(=S)N(CCc2c(C)[nH]c3ccccc23)Cc2ccco2)c1	-45.7% (active)
CCc1cccc(NC(=O)Cn2nc(CC)n3c(cc4cc(C)ccc43)c2=O)c1	4.91%
CCCOc1cccc(C(=O)Nc2cccc(NC(=O)c3ccc(C(C)(C)C)cc3)c2)c1	-1.05%
Cc1cccc(N2CCN(C(=O)c3ccc(Nc4nc5ccccc5n5nnnc45)cc3)CC2)c1C	-6.91%
COc1ccccc1OCCNCC(O)COc1cccc2[nH]c3ccccc3c12 (stereo unspecified)	-58.7% (active) and -69% (active)
COc1ccc2cc(CNc3ccc(OC)c(OC)c3)c(=O)n(CC(=O)Nc3ccccc3F)c2c1	-14.2%
Cc1ccc(C(=O)NC2CC(C)(C)NC(C)(C)C2)c(C)c1	-9.44%
Cc1cccc(NC(=O)c2cc3c(C)nn(-c4ccccc4)c3s2)c1	1.08%
COc1ccc(-c2ccc(CNCCCN3CCOCC3)o2)cc1Cl	-8.26%
CCOC(=O)C1CCN(c2nc3c(S(=O)(=O)c4ccc(CC)cc4)nnn3c3ccc(Cl)cc23)CC1	-7.85%
COc1ccc(CNC(=O)c2ccc3c(O)c(S(=O)(=O)c4ccccc4)c(=O)[nH]c3c2)cc1	5.97%
CCCNC(=O)C1CCN(c2nc3ccc(C)cc3[nH]2)CC1	2.03%
CCS(=O)(=O)N1CCC(n2c(C)nc3cccnc32)CC1	12.3%
COc1ccc(CCNC(=O)CCc2c(C)nc3c(c(C)nn3-c3ccc(C)c(C)c3)c2C)c(OC)c1OC	-6.08%
CN(Cc1ccccc1)C(=O)c1cccc(C(=O)N(C)Cc2ccccc2)c1	-2.18%
CC(C)c1ccc(NC(=O)C2CCN(c3nc(-c4ccc(C(C)C)cc4)no3)CC2)cc1	-20.6%
O=C(CSc1oc(-c2ccco2)nc1S(=O)(=O)c1ccccc1)c1ccc(Cl)cc1	-17.4%
Cc1cccc(-c2ncc(CN3CCC(CO)(CCCc4ccccc4)CC3)cn2)c1	16.2%
